Screening data (PubChem)
A selection: hits, their analogues and other compounds. The true share with any hit is near 1.5%.
ARNT-TACC3 inh: disrupts binding between human ARNT and TACC3 | Q9Y6A5 | AlphaScreen His-ARNT PAS-B/GST-TACC3 binding, luminescence; TACC3 fragment carries E629A point mutation | inhibition, % at 9.99 µM | actives 0.66% (n = 390,000);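 active means mean inhibition of replicates at least 50% and at least half of replicates each reaching 50%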;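 further: 0% = complete ARNT plus TACC3 wells and 100% = ARNT alone without TACC3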
HGIII-sPLA2 inh: Blocks human group III sPLA2 activity | Q9NZ20 | AID 743126 | actives 0.56% (n = 370,000) | inhibition, % at 12.2 µM | QFRET BODIPY PC-A2 liposome hydrolysis, fluorescence;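 active means inhibition above mean plus 3 SD of compounds lying within the high and low control bounds, cut at about 19% in these data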;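 further: 0% = median of test compound wells and 100% = no enzyme DMSO wells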
AI-2 QS mod: modulators of Vibrio harveyi AI-2 quorum sensing system. Vibrio harveyi JMH597 AI-2 luminescence/OD600 ratio, 9 h; stronger effect = lower value; strain lacks LuxN and CqsS sensors; 0 = neutral-control median. activity change, % at 7.5 µM. actives 0.4% (n = 300,000); in the data active means activity change below about -75%, passing the limit was not always enough;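 further: luminescence divided by OD600 gain over 9 h not by final OD600 alone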
Rin1-Abl PPI inh: inhibitors of human Rin1-Abl protein interaction | P00519+Q13671 | TR-FRET Rin1/Abl binding, biochemical | inhibition, % at 7.35 µM | actives 0.4% (n = 360,000) | AID 588664; in the data active means inhibition above about 5%, passing the limit was not always enough
Target sequence (P00519 whole entry, looked up): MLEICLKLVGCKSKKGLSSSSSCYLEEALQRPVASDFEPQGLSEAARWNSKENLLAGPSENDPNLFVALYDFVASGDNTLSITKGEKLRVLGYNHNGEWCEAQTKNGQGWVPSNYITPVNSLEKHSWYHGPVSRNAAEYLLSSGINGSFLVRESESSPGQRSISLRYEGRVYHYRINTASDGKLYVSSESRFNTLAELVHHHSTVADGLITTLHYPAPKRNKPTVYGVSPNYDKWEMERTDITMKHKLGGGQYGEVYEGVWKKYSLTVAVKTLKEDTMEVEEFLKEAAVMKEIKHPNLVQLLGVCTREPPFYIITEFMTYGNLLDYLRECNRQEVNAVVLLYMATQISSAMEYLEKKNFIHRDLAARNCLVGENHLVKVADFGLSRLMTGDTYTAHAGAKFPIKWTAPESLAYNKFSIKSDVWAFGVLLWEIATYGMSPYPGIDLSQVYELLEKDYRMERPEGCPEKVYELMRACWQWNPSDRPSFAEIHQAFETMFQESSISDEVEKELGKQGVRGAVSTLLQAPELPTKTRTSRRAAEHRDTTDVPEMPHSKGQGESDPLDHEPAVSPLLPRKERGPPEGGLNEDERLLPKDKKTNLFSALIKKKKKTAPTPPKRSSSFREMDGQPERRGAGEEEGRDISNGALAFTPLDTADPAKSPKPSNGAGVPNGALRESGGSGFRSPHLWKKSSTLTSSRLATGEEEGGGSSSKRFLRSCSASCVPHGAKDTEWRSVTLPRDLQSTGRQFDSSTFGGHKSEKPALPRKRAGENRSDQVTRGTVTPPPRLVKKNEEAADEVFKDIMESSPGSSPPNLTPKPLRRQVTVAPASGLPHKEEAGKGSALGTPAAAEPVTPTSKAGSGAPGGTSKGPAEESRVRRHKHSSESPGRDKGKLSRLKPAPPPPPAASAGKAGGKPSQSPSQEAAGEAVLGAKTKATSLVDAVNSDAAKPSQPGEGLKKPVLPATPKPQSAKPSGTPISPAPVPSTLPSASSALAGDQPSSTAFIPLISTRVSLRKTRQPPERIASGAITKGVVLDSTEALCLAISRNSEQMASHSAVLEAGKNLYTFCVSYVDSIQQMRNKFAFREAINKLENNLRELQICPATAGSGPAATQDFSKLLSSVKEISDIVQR
Target sequence (Q13671 whole entry, looked up): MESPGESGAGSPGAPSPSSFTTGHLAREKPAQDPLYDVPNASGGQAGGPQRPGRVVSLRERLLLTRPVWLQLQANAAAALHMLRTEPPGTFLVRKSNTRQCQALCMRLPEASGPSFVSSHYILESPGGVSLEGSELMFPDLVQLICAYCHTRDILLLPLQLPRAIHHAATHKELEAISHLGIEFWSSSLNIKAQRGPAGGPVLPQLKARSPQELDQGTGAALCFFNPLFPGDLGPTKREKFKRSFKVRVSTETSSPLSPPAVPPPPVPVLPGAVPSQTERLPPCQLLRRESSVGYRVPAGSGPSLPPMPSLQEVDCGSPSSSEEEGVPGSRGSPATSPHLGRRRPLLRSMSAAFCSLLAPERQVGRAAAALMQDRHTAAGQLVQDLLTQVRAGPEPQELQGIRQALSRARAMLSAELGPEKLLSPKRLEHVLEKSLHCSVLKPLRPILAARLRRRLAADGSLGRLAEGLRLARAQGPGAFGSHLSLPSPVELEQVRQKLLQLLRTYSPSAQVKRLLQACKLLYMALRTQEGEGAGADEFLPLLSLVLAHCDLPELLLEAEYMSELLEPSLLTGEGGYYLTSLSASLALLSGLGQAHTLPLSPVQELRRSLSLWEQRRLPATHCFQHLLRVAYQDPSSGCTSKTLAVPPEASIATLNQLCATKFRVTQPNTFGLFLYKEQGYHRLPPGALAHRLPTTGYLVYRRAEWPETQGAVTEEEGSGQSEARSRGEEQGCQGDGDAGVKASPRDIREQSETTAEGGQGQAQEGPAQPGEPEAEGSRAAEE
Rin1 Abl conf: confirmation of inhibitors of human Rin1-Abl interaction | AID 602124 | shares compounds with Rin1-Abl PPI inh | TR-FRET Rin1-Abl binding, purified proteins | inhibition, % at 7.35 µM | actives 49% (n = 1,300)
GFP quench: counter-screen for Rin1-Abl inhibitors: GFP fluorescence quenchers | shares compounds with Rin1-Abl PPI inh | inhibitors/quenchers counterscreen | inhibition, % at 6.75 µM | actives 8.5% (n = 1,300) | AID 602125;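 further: ABL1-eGFP fusion protein alone without its partner RIN1-SBP; 0% = protein with vehicle and 100% = wells lacking protein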
GFP quench dose: GFP fluorescence interference dose response | 230 tested, under 10 active | IC50, µM | GFP fluorescence interference/quenching counterscreen | shares compounds with Rin1-Abl PPI inh; call rule not given here;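 further: ABL1-eGFP fusion protein alone without its RIN1 binding partner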
* marks the source's active call; other numbers are inactive results; / = not tested or not shown. Unless noted, no stated cut-off is given here; in the data, active means inhibition above about 6.5%; inactive means the rest.

SMILES | ARNT-TACC3 inh | HGIII-sPLA2 inh | AI-2 QS mod | Rin1-Abl PPI inh | Rin1 Abl conf | GFP quench | others
CN(C)c1ncnc2c1ncn2[C@H]1CN(Cc2ccc(-c3ccccc3)cc2)C[C@@H](CO)O1 | / | -28 | / | 20* | 15* | -2
COC(=O)CCSCc1cn2cc(Cl)ccc2n1 | -5 | -1 | 17 | 39* | 44* | 1 | GFP quench dose=>68
CC(C)(C)c1cc(CSC(=S)NC2CCS(=O)(=O)C2)c(Br)c(C(C)(C)C)c1 (stereo not drawn) | -1 | -2 | 36 | -3 | / | /
CCCC(=O)Nc1ccc2c(c1)OC[C@@H](C)N(CC1CCCC1)C[C@H](C)[C@H](OC)CN(C)C2=O | 1 | / | / | / | / | /
CN1CCN(c2ccc(CNC(=O)C3Cc4c(-c5ccccc5)ccnc4O3)cc2)CC1 (stereo not drawn) | / | -10 | / | 8.1* | 5 | -1
O=C(c1ccc(Cl)c(Cl)c1)N1CCC(=O)N(C(COCc2ccccc2)Cc2ccccc2)CC1 (stereo not drawn) | -3 | -16 | 17 | 9.5* | 15* | 0
CCOC(=O)C1=C(C)N=c2s/c(=C\c3ccc(OCC(=O)O)cc3)c(=O)n2C1c1ccccc1 (stereo not drawn) | 19 | -32 | 19 | -2 | / | /
CC1(c2nnc(-c3ccncc3)o2)CC(c2ccc(F)cc2)=NO1 (stereo not drawn) | 1 | 0 | 2 | 43* | 42* | -1 | GFP quench dose=>68
CCOC(=O)CCCCCC(=O)Nc1ccc2c(c1)C(=O)N([C@@H](C)CO)C[C@@H](C)[C@H](CN(C)C(=O)Nc1ccccc1)OCCCC[C@H](C)O2 | / | -6 | / | 16* | 18* | 1 | GFP quench dose=>68
Cc1nn(CC(=O)NC(C)c2ccccc2)c(=O)c2ccccc12 (stereo not drawn) | -7 | 0 | 29 | -4 | / | /
C[C@H]1CN([C@@H](C)CO)C(=O)c2cccc(NC(=O)NC3CCCCC3)c2O[C@H]1CN(C)S(=O)(=O)c1cccs1 | -5 | / | / | / | / | /
COc1cc(C(=O)Nc2ccc(O)cc2C(=O)O)ccc1OC(C)=O | -1 | -2 | 23 | 71* | 72* | 0 | GFP quench dose=>68
COc1ccc(NS(=O)(=O)c2ccc3c(c2)[C@H]2C=CC[C@H]2[C@@H](c2ccc(C(=O)O)cc2)N3)cc1 | 16 | -4 | 4 | 9.2* | 9.5* | 17*
Cc1noc(NS(=O)(=O)c2ccc(NC(=O)CSc3nc4ccccc4[nH]3)cc2)c1C | 4 | -30 | 20 | 1 | / | /
CCOC(=O)N1CCN(S(=O)(=O)c2ccc(C(=O)Nc3nnc(CC)o3)cc2)CC1 | -1 | -2 | 24 | -4 | / | /
C[C@@H]1CN([C@@H](C)CO)C(=O)c2cc(NS(=O)(=O)c3ccc(Cl)cc3)ccc2O[C@@H](C)CCCCO[C@@H]1CN(C)C(=O)Nc1ccc2c(c1)OCO2 | -3 | / | / | / | / | /
CC(=O)Nc1nn(C)c2nc3cc(C)ccc3cc12 | 0 | 8 | 10 | -4 | / | /
Cc1c(CC(=O)O)c(=O)oc2cc3occ(-c4ccccc4)c3cc12 | -10 | -7 | 22 | 4 | / | /
C[C@H]1CN([C@@H](C)CO)C(=O)c2cc(NC(=O)CCC(F)(F)F)ccc2O[C@H]1CN(C)C | -4 | / | / | / | / | /
Oc1ccc(Cl)cc1C1=Nc2ccccc2N=C(c2ccco2)C1 | -1 | 5 | 11 | -2 | / | /
O=C(N[C@@H](Cc1ccccc1)C(=O)Nc1ccc(F)cc1)C1CCNCC1 | 3 | 7 | 61 | 1 | / | /
C[C@@H]1CN([C@@H](C)CO)S(=O)(=O)c2ccc(/C=C/c3ccccc3)cc2O[C@H]1CN(C)C(=O)c1ccccc1 | 17 | / | / | / | / | /
CNc1ncnc(Sc2nc(N)nc3nc[nH]c23)c1[N+](=O)[O-] | -2 | 2 | / | -3 | / | /
CC(NC(=O)Nc1ccccc1)C(c1cccs1)N1CCOCC1 (stereo not drawn) | -6 | 0 | 20 | 3 | / | /
C=CCNc1ncnc2c1ncn2[C@H]1CN(Cc2ccc(-c3ccccc3)cc2)C[C@@H](CO)O1 | / | -22 | / | 19* | 17* | 0 | GFP quench dose=>68
SMILES | ARNT-TACC3 inh | HGIII-sPLA2 inh | AI-2 QS mod | Rin1-Abl PPI inh | Rin1 Abl conf | GFP quench | others
CN(C)S(=O)(=O)c1cccc(NC(=S)N/N=C/c2ccc(O)c(O)c2O)c1 | 69* | -5 | 15 | 27* | 18* | 10*
COC(=O)c1ccc(CSc2nnc(-c3ccncc3)o2)o1 | 0 | 4 | -1 | 19* | 39* | -1 | GFP quench dose=>68
CCCC(=O)Nc1ccc(N2CCN(C(=O)c3cc4ccccc4o3)CC2)cc1 | 0 | 9 | 5 | 11* | 8.1* | 1
CC(=O)C1=C(C)OC(N)=C(C#N)C1c1cc2cccc(C)c2nc1Cl (stereo not drawn) | -3 | -18 | 1 | -3 | / | /
C[C@@H]1CN([C@H](C)CO)C(=O)c2cc(NC(=O)C3CCCCC3)ccc2O[C@@H](C)CCCCO[C@@H]1CN(C)Cc1ccncc1 | 7 | / | / | / | / | /
C[C@@H]1CN([C@H](C)CO)C(=O)Cc2cc(NC(=O)CCN3CCOCC3)ccc2O[C@@H]1CN(C)S(=O)(=O)c1ccc(Cl)cc1 | -6 | / | / | / | / | /
CCCN(C(=O)C1CCCN(c2ncnc3c2nc2n3CCCCC2)C1)c1ccc(F)cc1 (stereo not drawn) | 3 | -5 | 16 | 8.5* | -2 | -1
O=C(CN1C(=O)CSc2cc(S(=O)(=O)N3CCCCCC3)ccc21)NCCc1ccccc1 | -1 | 0 | 8 | 6.1* | -2 | 0
COC(=O)c1cn(NC(=O)c2ccc(OC)c(OC)c2)c(=O)c2ccccc12 | -2 | 4 | 13 | -1 | / | /
Cc1ccc(-n2c(SCC(=O)NCc3ccco3)nnc2-c2cccnc2)c(C)c1 | 5 | -2 | 2 | 12* | 9.7* | -1
C[C@@H]1CN([C@@H](C)CO)C(=O)c2cc(NS(=O)(=O)c3ccc(F)cc3)ccc2O[C@@H](C)CCCCO[C@H]1CN(C)S(=O)(=O)c1ccc(F)cc1 | -9 | / | / | / | / | /
Cc1ccc(NC(=O)CSc2nc3c(c(=O)n(C)c(=O)n3C)n2C)cc1 | / | 1 | 8 | 6.8* | 0 | -4
CN1CCN(C(=O)[C@H]2[C@H](CO)[C@H]3Cn4c(ccc(-c5cccnc5)c4=O)[C@H]3N2CC2CC2)CC1 | -3 | / | / | / | / | /
CCCN1[C@@H]2c3ccc(-c4cccc(F)c4)c(=O)n3C[C@H]1[C@H](CO)[C@H]2C(=O)NCC | 0 | / | / | / | / | /
CCCN1[C@H](C(=O)OC)[C@@H](CO)[C@@H]2Cn3c(ccc(-c4cncnc4)c3=O)[C@@H]21 | 5 | / | / | / | / | /
CCn1c(SCC(=O)NNC(=S)Nc2ccc(C)cc2)nnc1-c1ccc(Cl)cc1 | -1 | 16 | 11 | 1 | / | /
CN(C)c1ccc(/C=C2\CCC/C(=C\c3ccccc3)C2=O)cc1 | 6 | 4 | 26 | -1 | / | /
COc1ccc(CN(C)CCCn2ccc(NC(=O)OCc3ccccc3)nc2=O)cc1OC | / | 6 | / | 15* | 22* | -3 | GFP quench dose=>68
CC(=O)Nc1ccc(C(=O)N/N=C/c2ccc(F)cc2)cc1 | -11 | -1 | 17 | 10* | 3 | -1
